Results as given in PubChem BioAssay (NCI).
The panel holds about 83,000 compounds, 20% with a hit somewhere; the sample as a whole holds those more often.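 Assay: single dose, 48 h. Readout: percent growth (0 = no net growth; negative = cell death). Active: <10.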 Active and inactive are the calls of the source.

Experiments:
Assay in all cases: NCI-60 one-dose screen, 48 h (100 = growth as untreated, 0 = no growth, -100 = all killed)
Conditions in all cases: 10 µM
[1] = system: HCT-15 colon
[2] = system: HT29 colon
[3] = system: SNB-19 CNS
[4] = system: U251 CNS
[5] = system: PC-3 prostate
[6] = system: SK-MEL-5 melanoma
[7] = system: UACC-62 melanoma
[8] = system: LOX IMVI melanoma
[9] = system: SK-MEL-28 melanoma
[10] = system: SNB-75 CNS

Measured: growth

CCOC(=O)C1=C(N)N(c2ccccc2)C2=C(C(=O)CC(C)(C)C2)C1c1ccccc1OC (centres undefined)
inactive: [1] 96.3% | [2] 103% | [3] 92.2% | [4] 111% | [5] 89.2% | [6] 97.2% | [7] 80.4% | [8] 101% | [9] 110%

CC(C)(C)c1ccc(NCc2cn(-c3ccc(C(=O)O)cc3)nc2-c2ccc(C#N)cc2)cc1
active: [1] -54.6% | [2] 3.73% | [6] 7.94%
inactive: [3] 24.6% | [4] 22.8% | [8] 23.5% | [9] 28.1%

Cc1ccc(-c2cc(C(=O)N=Nc3c(O)[nH]c4ccc(Br)cc34)c3ccccc3n2)cc1
active: [1] 8.77%
inactive: [2] 42.1% | [3] 61.1% | [4] 21.7% | [5] 52.9% | [6] 96.7% | [7] 60.6% | [8] 25.3% | [9] 84.4%

O=C(NO)c1ccc(CNc2nc(-c3ccccc3)c3ccccc3n2)cc1
active: [1] -6.55% | [2] 4.73% | [3] -8.9% | [4] -37.7% | [6] -87.8% | [7] -87.2% | [8] -96.9% | [9] -2.7%
inactive: [5] 16.7%

CCOC(=O)CNC(=O)CN(Cc1ccccc1)C(=O)[C@@]1(C)CCC[C@]2(C)[C@H]3C[C@H]4C(C(C)C)=C[C@]3(CC[C@H]21)[C@@H]1C(=O)OC(=O)[C@@H]14
inactive: [1] 18% | [2] 42% | [3] 67.7% | [4] 44.4% | [5] 39.2% | [6] 83.5% | [7] 64.4% | [8] 24% | [9] 82.5%

Cc1ccc(C(C)C)cc1NC(=O)c1ccccc1O
active: [6] -45.5% | [7] 9.83%
inactive: [1] 35% | [2] 103% | [3] 37.2% | [4] 41% | [5] 33.4% | [8] 40.1% | [9] 31.1%

C=C1CCC2C3(C)COC(c4c(F)cccc4F)OC3CCC2(C)C1CC(O)C1=CCOC1=O (centres undefined)
inactive: [1] 18.3% | [2] 23% | [3] 86.2% | [4] 69.1% | [5] 41% | [6] 68.2% | [7] 79.7% | [9] 62.3%

CC1(C)[C@@H](NCO)CC[C@]2(C)[C@H]3C(=O)C=C4[C@@H]5C[C@](C)(CO)CC[C@]5(C)CC[C@@]4(C)[C@]3(C)CC[C@@H]12
inactive: [1] 13.6% | [2] 13.9% | [3] 70.1% | [4] 18.9% | [5] 31.3% | [6] 61% | [7] 50.2%
active: [8] -74.8% | [9] -29.5%

Cc1noc2c(Cc3ccccc3)nn(CC(=O)N/N=C/c3ccc(Br)cc3)c(=O)c12
inactive: [1] 76.5% | [2] 71.1% | [3] 75.4% | [4] 18.4% | [6] 85.5% | [7] 79.7% | [8] 45.9%

COc1cnc2c(c1)C(=O)c1c-2n(CCCNC(C)C)c(=O)c2cc(OC)c(OC)cc12
active: [8] -88.2%
inactive: [1] 34.6% | [10] 70.7% | [3] 25.2% | [4] 30.4% | [5] 48.7% | [6] 47.7% | [7] 18.7%

O=C(Nc1ccc(Cl)c([N+](=O)[O-])c1)Nc1ccc(Cl)c([N+](=O)[O-])c1
inactive: [2] 13.1% | [3] 10.8% | [4] 10.6%
active: [1] 7.01% | [6] -26.7% | [7] 3.62% | [8] -8.77% | [9] 8.08%

Cc1ccc(C(=O)Nc2ccc(-n3c(C)nc4c(cnn4-c4ccccc4)c3=O)cc2)cc1
inactive: [1] 75.3% | [2] 71.2% | [3] 82.1% | [4] 90% | [5] 71.6% | [7] 60.8% | [8] 67.2% | [9] 80.7%
active: [6] 7.05%

Cc1ccc(-c2nc(Nc3ccc(C)c(S(N)(=O)=O)c3)c3ccccc3n2)cc1
active: [8] 2.94%
inactive: [1] 50.7% | [2] 43.1% | [3] 91.4% | [4] 18.6% | [5] 43.9% | [7] 87.8% | [9] 113%

CC1(c2ccccc2)NC(=O)N(CC(=O)Nc2ccc(C(=O)/C=C/c3ccc(Cl)cc3)cc2)C1=O (centres undefined)
active: [1] -61.4% | [4] -71.7% | [5] 9.23% | [6] -60.9% | [7] 1.17% | [8] -100%
inactive: [10] 37.5% | [3] 30.9%

Cc1ccc(-c2ccc(SCC(=O)Nc3ccc(S(N)(=O)=O)cc3Br)nn2)cc1
inactive: [2] 11.4% | [3] 39.5% | [6] 68.4% | [7] 60% | [9] 60.9%
active: [1] 9.74% | [4] -45.8% | [8] -66.4%

CC1=C(c2cc(-c3ccc(Cl)cc3)c(C#N)c(N)n2)C(c2ccccc2)NC(=S)N1 (centres undefined)
inactive: [1] 10.9% | [2] 24.7% | [3] 75.4% | [4] 38.8% | [5] 49.8% | [6] 58.1% | [7] 62.7% | [9] 57.7%
active: [8] -49.2%

CCOC(=O)C1=C(N)N(c2ccc(C)cc2)C2=C(C(=O)CC(C)(C)C2)C1c1ccccc1OC (centres undefined)
inactive: [1] 98.4% | [2] 116% | [3] 93.1% | [4] 104% | [5] 93.5% | [6] 100% | [7] 89.8% | [8] 104% | [9] 104%

CC1CC(c2ccc(N(C)C)cc2)=NN1c1nc(O)c(C2=c3cc(Br)ccc3=NC2=O)s1 (centres undefined)
active: [8] -46.1%
inactive: [1] 50.5% | [2] 83.5% | [3] 94.7% | [4] 69.9% | [5] 53.2% | [6] 73.5% | [7] 98.5% | [9] 110%

O=c1nc(-c2ccccc2)cc(-c2cc3ccccc3nc2Cl)[nH]1
active: [1] -64.1% | [2] -42.5% | [4] -72.7% | [8] -87.7%
inactive: [3] 13% | [5] 31.8% | [6] 62.2% | [7] 35.1% | [9] 71.5%

O/N=C(\CSc1nnc(-c2c[nH]c3ccccc23)n1-c1ccccc1)c1ccc(Br)cc1
active: [1] -92.8% | [2] -76.9% | [3] -9.28% | [4] 9.73% | [5] -64.4% | [6] -24.5% | [7] -90.5% | [8] -87.4% | [9] -26.3%

CNCc1cccc2c1OCCCCCC[C@@](C)(O)CC1(CC1)S(=O)(=O)c1ccc(cc1)-c1cnc(N)c(n1)C(=O)N2
active: [1] -96.6% | [2] -87% | [3] -97.4% | [4] -83.8% | [6] -100% | [7] -90.8% | [8] -100% | [9] -93.6%

Cc1cc(C)cc(Oc2cccc(-c3c(C)nnn3C3CCN(CCN(C)C)CC3)n2)c1
inactive: [2] 11% | [3] 47.7% | [4] 36.5% | [5] 37.7% | [7] 18.2% | [9] 19%
active: [1] 7.96% | [6] -53.4% | [8] 2.35%

CCCCCc1ccc(S(=O)(=O)Nc2cc(-c3csc(N(C)C(C)=O)n3)ccc2N2CCN(C)CC2)cc1
active: [1] 1.4% | [6] -6.97% | [7] -62.2% | [8] -71.1%
inactive: [2] 15.2% | [3] 41% | [4] 19.6%

Cc1ccc([N+](=O)[O-])c(C(=O)Nc2ccc(-c3ccc4c(c3)NC(=O)/C4=C\c3ccc[nH]3)cc2)c1
inactive: [2] 46.5% | [5] 21.3% | [6] 101% | [8] 21.9% | [9] 94.8%
active: [1] -17.3% | [4] 6.92%

O=c1[nH]c2ccc(Cl)cc2cc1CSc1ccc(Nc2nccc(-c3ccc4ccccc4c3)n2)cc1
inactive: [1] 12.6% | [2] 75.1% | [3] 71.8% | [4] 45.7% | [5] 62.4% | [6] 98.4% | [7] 106% | [8] 60.4% | [9] 90.8%

COc1cc(/C=C/C(=O)c2ccc(NC(=O)CN3C(=O)NC(C)(c4ccccc4)C3=O)cc2)cc(OC)c1OC (centres undefined)
inactive: [1] 11.8% | [3] 42.6% | [5] 31.9% | [6] 44.7% | [7] 41.6% | [9] 49.8%
active: [2] -2.37% | [4] -15.7% | [8] -46.1%

CC(=C(c1ccc(OCCCN(C)C)cc1)c1ccc(OCCCN(C)C)cc1)c1ccccc1
active: [1] -92.1% | [2] -78.4% | [3] -98.1% | [4] -86.1% | [5] -74.2% | [6] -100% | [7] -99.3% | [8] -100% | [9] -99.3%

OCc1[nH]nc2cc(Nc3ncc4ccc(Br)c(OC5CCC(O)CC5)c4n3)ccc12 (centres undefined)
active: [1] -5.87% | [2] -41.1% | [3] 6.37% | [4] 8.55% | [5] 9.54% | [6] -99.1% | [7] -89.2% | [8] -81.5% | [9] -68.7%

CN(CCO)c1oc(-c2ccccc2)nc1[P+](c1ccccc1)(c1ccccc1)c1ccccc1
inactive: [1] 51.4% | [4] 15.3% | [5] 10.8% | [9] 12%
active: [10] -2.5% | [3] 9.54% | [6] -93.3% | [8] -67.2%

CC1=N/C(=C\c2ccc(N(C)C)cc2)C(=O)N1CCc1ccc(S(N)(=O)=O)cc1
inactive: [1] 104% | [10] 77.8% | [3] 95.2% | [4] 91.8% | [5] 96.7% | [6] 97.8% | [7] 93.7% | [8] 98.1% | [9] 117%
